Bioassay records from PubChem.
In the library only some 6.6% were active in any assay of this set; here they are far more common.
TSG101-PTAP inh = qHTS Assay for Iinhibitors of HIV-1 Budding by Blocking the Interaction of PTAP/TSG101; Tumor susceptibility gene 101 protein (Homo sapiens), Q99816; Fluorescence polarization, FITC-PTAP peptide / Tsg101 binding; Potency, µM (doses to about 115 µM), usual class: inhibitors; 340,000 tested, under 10 active; active means well fitted inhibition curve with a large enough effect in the main read-out, with a control signal flat, not every such curve was filed as active; inconclusive means small, poorly fitted or top-dose-only effect, or effect the other way, or a change in a side signal; inactive means no such curve, though single readings can be large or run the other way
Target sequence (Q99816 whole entry, looked up): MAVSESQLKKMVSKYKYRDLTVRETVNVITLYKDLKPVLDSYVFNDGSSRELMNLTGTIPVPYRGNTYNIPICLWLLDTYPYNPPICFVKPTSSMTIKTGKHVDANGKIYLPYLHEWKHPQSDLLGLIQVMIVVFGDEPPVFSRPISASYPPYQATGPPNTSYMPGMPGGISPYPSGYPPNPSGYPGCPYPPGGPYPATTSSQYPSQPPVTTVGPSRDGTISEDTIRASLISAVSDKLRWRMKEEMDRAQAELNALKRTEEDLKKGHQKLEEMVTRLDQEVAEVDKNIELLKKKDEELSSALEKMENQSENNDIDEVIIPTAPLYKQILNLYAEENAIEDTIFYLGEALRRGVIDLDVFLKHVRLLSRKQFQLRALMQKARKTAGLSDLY
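Steps: Tsg101 binding domain dispensed (10 uM final), compounds pinned in DMSO, FITC-labeled PTAP-motif peptide added (50 nM final); after 20 min binding at room temperature, polarization measured.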
KB-3-1 cytotox = qHTS assay for MDR1-selective chemotherapeutics: Primary screen using the parental adenocarcinoma cell KB-3-1 | KB-3-1 viability, CellTiter-Glo ATP luminescence, 72 h | Potency, µM (top dose mostly 46.1 µM), hits mostly cytotoxic | hit rate 1.4% among 400,000; further: nearly all actives have a fitted effect of over 60% in size
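KB-3-1 cells, DMEM (no phenol red) + 10% FBS; compound by pin transfer, 72 h, 37 °C. Readout: CellTiter-Glo luminescence after 10 min. Data normalized, curve-fitted.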
RGS4 inhibitor = Inhibitors of Regulator of G Protein Signaling (RGS) 4: qHTS | Regulator of G-protein signaling 4 (Homo sapiens), P49798 | Transcreener GDP fluorescence polarization, RGS4-accelerated GTP hydrolysis | Potency, µM (series often up to 114 µM), actives largely listed as inhibitors | hit rate 0.039% among 390,000 | AID 504845, 2011; further: nearly all actives have a fitted effect of over 75% in size
Target sequence (P49798 whole entry, looked up): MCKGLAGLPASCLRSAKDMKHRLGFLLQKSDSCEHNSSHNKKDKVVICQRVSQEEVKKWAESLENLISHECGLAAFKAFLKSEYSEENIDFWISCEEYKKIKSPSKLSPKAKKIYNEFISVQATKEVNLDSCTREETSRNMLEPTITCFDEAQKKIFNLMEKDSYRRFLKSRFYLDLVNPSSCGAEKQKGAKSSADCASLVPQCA
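MLSMR compounds (23 nl, pin-transferred) preincubated 10 min at room temperature with a 500nM (2x) first reagent, then RGS4 at 900nM (2x) plus Transcreener GDP mix added; fluorescence polarization (620/688 nm) read before and after 90 min at 30 °C.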
KB-V1 MDR tox = qHTS assay for MDR1-selective chemotherapeutics: Primary screen using the drug-selected MDR subline cells KB-V1 | KB-V1 MDR cells viability, CellTiter-Glo, 72 h | Potency, µM (titrated, usually from 46.1 µM), most hits filed as cytotoxic | hit rate 3.4% among 400,000; further: nearly all actives have a fitted effect of over 60% in size
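Cells of the MDR subline KB-V1 are plated, dosed with compound at multiple concentrations, and incubated 72 h at 37 degrees C; CellTiter-Glo is then added and luminescence read after 10 min.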
MCF10A rereplic = A quantitative high throughput screen for small molecules that induce DNA re-replication in MCF 10a normal breast cells | hit rate 2.9% among 350,000 | MCF 10A DNA re-replication, Hoechst nuclear intensity, 48 h | Potency, µM (titrated, usually from 46.1 µM), usual class: activators; further: nearly all actives have a fitted effect of over 50% in size
SW480 rerep = A quantitative high throughput screen for small molecules that induce DNA re-replication in SW480 colon adenocarcinoma cells | SW480 DNA re-replication, Hoechst DNA content imaging, 48 h | Potency, µM (top dose mostly 46.1 µM), usual class: activators | hit rate 1.8% among 340,000 | AID 624297, 2012; further: nearly all actives have a fitted effect of over 55% in size
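First, 250 cells per well were seeded. Next, compound or vehicle (23 nL) was pinned in, plates sat 48 hr at 37 C. Finally Hoechst was added for 40 min before fluorescence scanning.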
Hits are given with their value; i = inactive; ? = inconclusive; nt = no result shown; ! = not confirmed by another sample; [ ] = dose if it differs, or a comment. Unless noted, the call rests on the fitted dose curve; in most records, active means well fitted curve in the direction sought with a large enough effect; inconclusive means small, poorly fitted or top-dose-only effect, or another doubt; inactive means no such curve, though single readings can be large; an effect the other way counts as inactive or inconclusive.

SMILES	TSG101-PTAP inh	KB-3-1 cytotox	RGS4 inhibitor	KB-V1 MDR tox	MCF10A rereplic	SW480 rerep
CCC(=O)N1CCCc2cc(S(=O)(=O)N3CCC(C(=O)NC4CCC(C)CC4)CC3)ccc21 (stereo unspecified)	nt	i	i	i	nt	nt
O=C(NCc1ccc(F)cc1)c1c(O)nc2ccccn2c1=O	nt	?	i	?	nt	nt
O=C(OCC(=O)N1CCCC1)c1c[nH]c2ccccc12	i	i	i	i	i	i
COc1ccc(C(C(=O)NC2CCCC2)N(C(=O)c2ccoc2C)c2ccc(C)cc2)cc1 (stereo unspecified)	i	i	i	i	i	?
Cc1ccc(NS(=O)(=O)c2cccc(C(=O)NCC(c3ccco3)N3CCCC3)c2)cc1 (stereo unspecified)	i	i	i	i	12µM	?
CCc1nnc2c(Nc3ccc(N(CC)CC)cc3C)nc3ccccc3n12	nt	i	i	i	nt	nt
CC(=Nc1ccccc1)c1sc2ccccc2c1O	i	i	i	21µM	?	i
Cc1ccc(S(=O)(=O)NCC2CCC(C(=O)N3CCN(C)CC3)CC2)cc1 (stereo unspecified)	i	i	i	i	18µM	?
C/C(CC(=O)Nc1ccccn1)=N\NC(=O)c1ccc2ccccc2c1	i	i	i	i	i	i
CCOC(=O)c1cc2c(=O)n3ccccc3nc2n(CCCOC)c1=NC(=O)C(C)(C)C	i	?	i	i	?	18µM
O=C(O)CCCN1C(=O)/C(=C\c2ccc(-c3nc4ccccc4s3)o2)SC1=S	i	i	i[11.4 µM]	i	?	23µM
O=C(Nc1cccc(C(=O)N2CCN(c3ccc(Cl)cc3)CC2)c1)c1nsc2ccccc12	nt	i	i	?	nt	nt
CN(C)CCCn1c(N)c(S(=O)(=O)c2ccccc2)c2nc3ccccc3nc21	i	i	i	i	23µM	?
CCOc1ccc(/C=C/c2nc(C#N)c(N3CCN(CC)CC3)o2)cc1	nt	nt	i	nt	nt	nt
O=C(c1cc([N+](=O)[O-])ccc1N1CCCCC1)N1CCCCC1	nt	i	?	16.4µM	i	i
CCOc1cc(C(=O)NCCN2C(=O)S/C(=C\c3cccnc3)C2=O)cc(OCC)c1OCC	i	i	i	i	i	i
CC1=C(C(=O)Nc2cc(Cl)ccc2C)C(c2ccccc2F)n2ncnc2N1 (stereo unspecified)	nt	i	i	18µM	nt	nt
Oc1c(CN2CCOCC2)cc(-c2ccccc2)cc1CN1CCOCC1	i	i	i	i	i	i
Cc1cc(NC(=O)CSc2nnc(COc3cccc(C)c3C)n2Cc2ccco2)no1	i	i	i	i	i	i
CCCN(CCC)c1nc(N)nc(C#N)n1	nt	i	i	?	nt	nt
NCCCn1cnc2ccccc21	i	i	i	?	0.58µM	i
CS/C(=N\S(=O)(=O)c1cccs1)Nc1ccc(Br)cc1F	i	i	i	?	23.1µM!	i
O=C(CSc1ncc2c(n1)-c1cc(Cl)ccc1N(Cc1ccccc1)S2(=O)=O)Nc1ccc(F)cc1F	nt	i	i	13µM	nt	nt
COc1ccc(CNC(=O)COc2ccc(F)cc2)cc1	i	i	i	?	i	i
O=c1c2ccccc2nc(/C=C/c2ccc(O)cc2)n1CCc1ccccc1	i	i	i	15µM	23µM	?
SMILES	TSG101-PTAP inh	KB-3-1 cytotox	RGS4 inhibitor	KB-V1 MDR tox	MCF10A rereplic	SW480 rerep
Cc1cc(C)cc(NS(=O)(=O)c2ccc(-c3cc(C)no3)cc2)c1	nt	nt	i	nt	nt	nt
Cc1cccc(NC(=O)c2ccc(C(=O)Nc3cccc(C)c3)nc2)c1	i	i	i	?	7.31µM	?
Cc1cc(C)c(S(=O)(=O)NCC(c2ccc(N(C)C)cc2)N2CCc3ccccc32)c(C)c1 (stereo unspecified)	nt	i	i	i	nt	nt
CCOC(=O)N1CCN(C(=O)CSCC(=O)Nc2nc(-c3ccc(OC)cc3)cs2)CC1	i	?	i	21µM	?	i
Cc1cc(C(=O)COC(=O)Cc2n[nH]c(=O)c3ccccc23)c(C)n1-c1cccc(C(F)(F)F)c1	i	?	i	21µM	i	i
COC(=O)Cn1ncc2c3ccccc3n(Cc3ccccc3)c2c1=O	i	i	i	23µM	i	i
O=c1c(S(=O)(=O)c2ccc(Cl)cc2)cn(Cc2ccccc2)c2ccc(F)cc12	i	i	i	4.11µM	i	i
COC(=O)c1cc(-c2ccc(C)o2)nc2ccccc12	i	i	?	?	23µM	16µM
COc1ccc(-c2c(C)sc(NC(=O)c3ccnn3C)c2C#N)cc1	i	10µM	i	?	i	i
CC1(O)CC(c2ccc(Cl)cc2)=NN1C(=O)c1ccc(Cl)cc1 (stereo unspecified)	i	i	i	?	12µM	?
CCOc1ccc(N(C)S(=O)(=O)c2ccc3c(c2)C(C)(C)C(=O)N3C)cc1	nt	i	i	i	nt	nt
CCOc1cc(CNC(C)(C)CO)cc(Br)c1OCc1ccc(Cl)cc1Cl	i	i	i	?	6.51µM	i
CCC(=O)N1CCc2cc(S(=O)(=O)CCC(=O)Nc3ccc(OC(F)(F)F)cc3)ccc21	nt	i	i	i	nt	nt
O=C(O)CSc1nc(-c2ccccc2)nc2c1oc1ccccc12	i	i	i	i	i	i
O=C(O)c1cc2c(s1)-c1ccccc1CC2	i	i	i	i	i	i
O=C(CSc1n[nH]c(-c2ccncc2)n1)Nc1ccc(F)cc1	i	i	i	i	i	i
COc1cccc(NC(=O)Nc2ccc3nc(N4CCN(C)CC4)cc(C)c3c2)c1	nt	i	i	i	nt	nt
CCOc1ccc(-c2cc(C(F)(F)F)c(C#N)c(SCC(=O)Nc3ccccc3)n2)cc1	nt	?	i	?	nt	nt
